Source: paper PMC4336329 (PLoS ONE, 2015)
Screen size: about 310,000 compounds; about 2,200 (0.71%) showed an effect of 50% or more. Effects have a minus sign here. The sample holds strong results, similar compounds and a random draw of the others, so the mix is not that of the screen.

target: human ether-à-go-go-related gene (hERG) potassium channel (human, UniProt Q12809); assay: primary screen, population patch clamp on CHO cells stably expressing hERG; higher = less effect of the substance
Sequence (Q12809 whole entry, looked up): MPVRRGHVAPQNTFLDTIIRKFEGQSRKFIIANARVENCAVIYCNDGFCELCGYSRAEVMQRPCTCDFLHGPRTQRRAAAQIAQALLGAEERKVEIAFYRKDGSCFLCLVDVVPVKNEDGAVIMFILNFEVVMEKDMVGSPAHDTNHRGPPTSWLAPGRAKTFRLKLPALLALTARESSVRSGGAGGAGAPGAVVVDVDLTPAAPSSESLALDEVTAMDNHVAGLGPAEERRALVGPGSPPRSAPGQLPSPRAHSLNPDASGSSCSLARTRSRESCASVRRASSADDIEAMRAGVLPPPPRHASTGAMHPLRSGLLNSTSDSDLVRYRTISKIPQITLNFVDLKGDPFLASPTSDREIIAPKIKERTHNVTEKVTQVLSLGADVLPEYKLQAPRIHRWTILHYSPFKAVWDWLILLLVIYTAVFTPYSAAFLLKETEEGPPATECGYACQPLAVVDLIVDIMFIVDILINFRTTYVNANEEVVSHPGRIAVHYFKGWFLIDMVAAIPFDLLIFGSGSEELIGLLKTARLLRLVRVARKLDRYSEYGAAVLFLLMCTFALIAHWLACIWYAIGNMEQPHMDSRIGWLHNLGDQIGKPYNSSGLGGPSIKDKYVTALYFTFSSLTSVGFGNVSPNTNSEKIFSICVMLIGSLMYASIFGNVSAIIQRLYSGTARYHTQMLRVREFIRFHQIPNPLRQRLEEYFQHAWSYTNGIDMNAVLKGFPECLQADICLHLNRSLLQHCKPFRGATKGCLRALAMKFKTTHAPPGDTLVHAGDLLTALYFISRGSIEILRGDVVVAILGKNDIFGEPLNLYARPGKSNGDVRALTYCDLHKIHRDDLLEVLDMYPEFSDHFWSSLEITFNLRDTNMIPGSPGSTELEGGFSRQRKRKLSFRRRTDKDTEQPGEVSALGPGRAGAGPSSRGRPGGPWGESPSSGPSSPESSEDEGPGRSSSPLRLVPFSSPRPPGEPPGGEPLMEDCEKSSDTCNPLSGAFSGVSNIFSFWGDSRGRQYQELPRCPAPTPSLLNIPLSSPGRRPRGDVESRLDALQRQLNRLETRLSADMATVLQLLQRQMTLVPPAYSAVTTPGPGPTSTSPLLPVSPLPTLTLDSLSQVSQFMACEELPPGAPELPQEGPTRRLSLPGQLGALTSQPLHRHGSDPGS

SMILES	hERG current change (%, negative = inhibition) at 1uM [%]
O=C(COc1ccccc1)NNc1c2ccccc2nc2ccccc12	4.4
O=C1N=c2ccccc2=C1c1sc(=S)n(CC2CCCO2)c1O (stereo not drawn)	10.8
O=C(C[n+]1ccc(C(=O)NCc2ccccc2)cc1)c1ccc(OC(F)F)cc1.[Br-]	-81.2
Cc1sc2ncnc(N3CCC(C(=O)N(C)CC(=O)Nc4ccccc4Br)CC3)c2c1C	-8.93
CC[n+]1c(/C=C/Nc2ccccc2)sc2ccccc21.[I-]	-62.8
Cc1ccc(C(=O)N/C(=C/c2ccc(F)cc2)C(=O)NCc2ccncc2)cc1	-78.4
CCOCCCn1c(=NC(C)=O)c(C#N)cc2c(=O)n3cccc(C)c3nc21	-7.46
CNC(=O)Cn1ncc2c3ccccc3n(C)c2c1=O	13.1
O=C(O)C(=O)O.c1ccc(CN2CCN(CCOCCOc3ccc4c(c3)CCC4)CC2)cc1	11.6
OCC1(Cc2ccccc2Cl)CCN(C/C=C/c2ccccc2)CC1	-27.8
N#Cc1ccc(OCC(O)CN2CCN(C(c3ccccc3)c3ccccc3)CC2)cc1 (stereo not drawn)	-69.5
Cc1c(C(=O)NCc2ccc3c(c2)OCO3)oc2ccc(S(=O)(=O)N3CCCC3)cc12	19.4
CCOc1ccccc1OCCOCCN1CC(C)OC(C)C1 (stereo not drawn)	2.22
COc1ccc(CCn2c(SCCN3CCCCC3)nc3ccccc3c2=O)cc1OC	-8.22
COc1ccc(-c2[nH]ncc2CN2CCCC(C(=O)c3ccc(OC)cc3OC)C2)cc1 (stereo not drawn)	-47.3
O=C(CCN1CCOCC1)Nc1ccc2c(c1)CCC2	3.78
CSc1oc(-c2ccc(F)cc2)nc1S(=O)(=O)c1ccccc1	-1.68
O=C(COC(=O)C12CC3CC(CC(O)(C3)C1)C2)Nc1ccc(Cl)cc1F	-1.56
Cc1ccc(N2CCN(CC(O)COc3ccc([N+](=O)[O-])cc3)CC2)cc1 (stereo not drawn)	-65.4
Cc1ccc(CN2CCC(C(=O)Nc3cccc(-c4cccc(F)c4)c3)CC2)o1	-28.7
O=C(CN(Cc1ccccc1)S(=O)(=O)c1ccc(F)cc1)NCc1ccncc1	-9.19
CCOCCCn1c(=NC(=O)c2ccco2)c(C(=O)OCC)cc2c(=O)n3cccc(C)c3nc21	-73.9
O=C(Cc1ccc(Cl)c(Cl)c1)Nc1ccc2[nH]c(=O)[nH]c2c1	4.75

SMILES	hERG current change (%, negative = inhibition) at 1uM [%]
Cc1c(F)cccc1NC(=O)CSCC(=O)Nc1ccccc1	5.59
CCc1cc2c(SCC(=O)N(C)C3CCS(=O)(=O)C3)ncnc2s1 (stereo not drawn)	-7.21
COc1ccnc2c1c(=O)n(Cc1cccc(F)c1)c(=O)n2C	8.91
O=C(COc1ccc(-n2cnnn2)cc1)NCCc1ccc(F)cc1	-5.74
Cc1cc(N2CCN(C)CC2)n2nc(-c3ccc(Cl)cc3)nc2n1	-67.2
Cn1c(CC(=O)Nc2ccc(Cl)c(Cl)c2)nnc1SCC(=O)NCc1ccccc1	9.85
COCCCn1c(C(=O)Nc2ccc3c(c2)OCO3)cc2c(=O)n3ccccc3nc21	13.5
COc1ccc2[nH]cc(C(=O)CN(C)C)c2c1	11.4
COCCN1CC(=O)N2C(c3cccc(C)c3)c3[nH]c4ccccc4c3C[C@H]2C1=O (stereo partly drawn)	1.07
Clc1ncc(CSc2ccccc2)s1	5.7
O=C(CN(C(=O)c1csnn1)c1ccc(F)cc1)NCc1ccc(F)cc1	3.44
Cc1cc(OCCCN2CCN(Cc3ccccc3)CC2)ccc1[N+](=O)[O-].O=C(O)C(=O)O	-52.5
Cc1cccc(C(=O)NCCCNC(=O)c2ccc(C)nc2)c1	10.6
O=C(NCC1CCN(Cc2ccccc2Cl)CC1)Nc1cccc(Cl)c1	-62.3
Cc1cccn2c(=O)c3cc(C(=O)NCC4CCCO4)c(=N)n(C4CCCC4)c3nc12 (stereo not drawn)	-80.3
COc1ccc(C2(c3cccc(O)c3OC)CCN(C(C)=O)CC2)cc1O	17.8
CC(=O)Nc1ccc(S(=O)(=O)N2CCC(n3cnc4cc(F)ccc43)CC2)cc1	-26.4
COc1ccccc1C(=O)C1CCCN(C(=O)C2CCCC2)C1 (stereo not drawn)	8.68
Cc1ccc(S(=O)(=O)N2CCCC2C(=O)Nn2cnnc2)cc1 (stereo not drawn)	11.7
O=C(c1ccc([N+](=O)[O-])cc1)N1CCN(c2ncc(Br)cn2)CC1	-11.3
CN(C)CCCOC(=O)c1cc2ccccc2o1.Cl	13
CN(C)c1ccc(/C=C/C(=O)c2ccccc2)cc1[N+](=O)[O-]	-0.74
